Test results as given in PubChem BioAssay (NCI).
Compounds without any hit were thinned out: in the full panel of roughly 79,000, 15% have a hit. Activity calls are given as the source filed them. Cut-off read from the data, not from the text of the source: active = growth inhibition above about 70%; inactive = the rest. Where a SMILES comes first, the peptide text is derived from it. The star is where a group is joined. Boc = CC(C)(C)OC(=O)*

How the values were obtained:
[1] = NCI Yeast Anticancer Drug Screen. Data for the sgs1 mgt1 strain (AID 161);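 note: 0% = growth of cultures given vehicle only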; settings: S. cerevisiae sgs1 mgt1 strain, at 50.0 µM, hits give high values
How it was run: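 Test agents were incubated with a DNA-repair-mutant yeast strain. Growth was then read and compared against vehicle-treated controls.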

[2] = NCI Yeast Anticancer Drug Screen. Data for the rad50 strain (AID 155);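 note: 0% = growth of vehicle-only cultures of the same strain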; settings: S. cerevisiae rad50 strain growth inhibition; at 50.0 µM; hits give high values
How it was run: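 Inhibition values express reduced yeast growth in compound-treated cultures relative to vehicle-treated controls.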

[3] = NCI Yeast Anticancer Drug Screen. Data for the cln2 rad14 strain (AID 165);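 note: 0% = growth equal to vehicle treated cultures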; settings: S. cerevisiae cln2 rad14 strain, at 50.0 µM, hits give high values
How it was run: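 Compounds are applied to the cln2 rad14 yeast strain, and growth is then compared with that of vehicle-treated cultures to give inhibition.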

[4] = NCI Yeast Anticancer Drug Screen. Data for the bub3 strain (AID 167); settings: S. cerevisiae bub3 mutant strain, at 50.0 µM, hits give high values
How it was run: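 Steps: expose the mutant yeast strain to compound; grow alongside vehicle-treated cultures; measure growth; express inhibition against the vehicle cultures.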

[5] = NCI Yeast Anticancer Drug Screen. Data for the mlh1 rad18 strain (AID 175); settings: S. cerevisiae mlh1 rad18 strain growth inhibition; at 50.0 µM; hits give high values
How it was run: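 Read-out is yeast growth inhibition, calculated against vehicle-only controls. The compound was applied to a strain engineered with DNA damage repair alterations.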

Measured: growth inhibition

CC(=O)Nc1ccc(N(C)C)c(C)c1
inactive: [1] -1.85%

O=C(NCCCN(CCCCN(CCCNC(=O)C(F)(F)F)Cc1ccc2ccccc2c1)Cc1ccc2ccccc2c1)C(F)(F)F
active: [2] 83.4% | [1] 88.5% | [3] 88.2% | [4] 87% | [5] 92.5%

O=c1oc2ccccc2c(O)c1Oc1ccccc1
inactive: [2] -7.35% | [1] -15.3% | [3] -10.7% | [4] -12.5% | [5] -1.05%

Nc1nc(N)c2nn(-c3ccc(C(=O)O)cc3)nc2n1
inactive: [2] -13.6% | [1] -5.15% | [3] -16.9% | [4] -11.2% | [5] 6.05%

CC1(O)C(O)C(O)C1(O)CO (stereo unspecified) (tested in a mixture with another compound)
inactive: [2] 6.55% | [1] 9.9% | [3] -1.85% | [4] -2.4% | [5] -4.9%

OC(CNc1ccccn1)c1ccccc1 (stereo unspecified)
inactive: [2] -3.9% | [1] -35.6% | [3] 29.2% | [4] -33.8% | [5] 16.2%

CC(C)c1ccc(/C=C2/CCCCC2=O)cc1
inactive: [2] -2.55% | [1] -10.5% | [3] -68.8% | [4] -16.4% | [5] -24.9%

O=P(NC1CCCCC1)(NC1CCCCC1)NC1CCCCC1
inactive: [2] 19.1% | [1] -0.75% | [3] 12.1% | [4] 12.8% | [5] 14.2%

CC1C2CC(CC(=O)N2)C1(C)C (stereo unspecified)
inactive: [2] 15.6% | [1] 21.7% | [3] 15.1% | [4] 11.2% | [5] 13.6%

CC1(C)S[C@H](c2ccccc2C(=O)O)N[C@@H]1CC(=O)O
inactive: [2] -35.3% | [1] -49.5% | [3] -21.7% | [4] -26.5% | [5] -31.4%

CC(C)n1c(=O)nc(-c2ccccc2)c2cc3c(cc21)OCO3
inactive: [2] 27.3% | [1] 51.4% | [3] 7% | [4] 47.9% | [5] 8.65%

CCNC(=O)N(Cc1ccccc1)Cc1ccccc1
inactive: [2] 7.55% | [1] 6.05% | [3] 13.3% | [4] 23.5% | [5] -20.6%

CCOC(=O)/C(=C/c1cn(C(C)=O)c2ccccc12)P(C)(=O)OCC (stereo unspecified)
inactive: [2] 33.2% | [1] 55.5% | [3] 40% | [4] 53.5% | [5] 22.2%

CC=NC(C)(C)C
inactive: [2] -7.25% | [1] -12.3% | [3] -11.8% | [4] 3.3% | [5] -18.9%

CC1=Nc2ccccc2C1(C)C
inactive: [2] 8.25% | [1] 15% | [3] 21.2% | [4] 4.55% | [5] 9.3%

C=COC(=O)C(Cc1ccccc1)NC(=O)OCc1ccccc1 (stereo unspecified)
inactive: [2] -5.2% | [1] -23.2% | [3] 10.6% | [4] -7.65% | [5] 6.9%

Nc1nc(Cl)cc(NCC(O)CO)n1 (stereo unspecified)
inactive: [2] 7.55% | [1] -1.45% | [3] 6.65% | [4] -0.25% | [5] -2.55%

C=C(C)CNC(=S)N(N)c1ccc(OC)cc1
inactive: [2] 39.5% | [1] 16.6% | [3] -2.2% | [4] 12.4% | [5] 36.1%

CN(C)CCNc1ccc(NCCN(C)C)c2c1C(=O)c1ncsc1C2=O
inactive: [2] -8.15% | [1] 14.2% | [3] 8.35% | [4] 2.1% | [5] -16.8%

CNC(=O)N(C)C(C)=O
inactive: [2] -6.15% | [1] 0% | [3] -3.25% | [4] -5.15% | [5] 4.9%

c1cc(OCCOc2cccc3ocnc23)c2ncoc2c1
inactive: [2] -12.8% | [1] -5.85% | [3] -14.8% | [4] -18.4% | [5] 0.65%

COc1n[n+]([O-])c(OC)cc1[N+](=O)[O-]
inactive: [2] 51.7% | [1] 33.9% | [3] 15% | [4] 17.6%
active: [5] 76.7%

CCN=C(C#N)NCC
inactive: [2] 19.2% | [1] 20.9% | [3] 16.6% | [4] 25.2% | [5] 29.8%

CC1=NN(C(=O)c2ccccc2O)C(=O)/C1=C/c1ccc(O)cc1
inactive: [2] 6.3% | [1] -15.5% | [3] -5.65% | [4] -11.8% | [5] -27.6%

C=CCOC(=O)c1ccco1
inactive: [2] 5.6% | [1] 2.35% | [3] -1.4% | [4] 0.45% | [5] 2.05%

CN1CCN(C(=O)NC(C)(C)C)CC1
inactive: [2] -1.45% | [1] -8.35% | [3] -88.8% | [4] -1.9% | [5] -17.7%

CCN(CC)C1(C(F)C(F)(F)F)OCC2(CO1)COC(C(F)C(F)(F)F)(N(CC)CC)OC2 (stereo unspecified)
inactive: [2] -10.1% | [1] -0.4% | [3] 2.3% | [4] 0.8% | [5] 6.6%

O=C(O)COc1cccc(O)c1
inactive: [2] -26.4% | [1] -39.6% | [3] -13.1% | [4] -27.9% | [5] -20.1%

N#CCNC=O
inactive: [2] -2.9% | [1] -13.4% | [3] -11.9% | [4] 2.8% | [5] -11.5%

NCCCCCCN1CCN(c2cccc(Cl)c2)CC1
inactive: [2] 14.2% | [1] 14.8% | [3] 7.55% | [4] 13.8% | [5] -13.4%

Cc1cc2c(cc1Cl)SSc1cc(Cl)c(C)cc1S(=O)(=O)Nc1nc(N)nn1C(O)n1nc(N)nc1NS2(=O)=O
inactive: [2] 7.65% | [1] 9.1% | [3] 20.7% | [4] 30.4% | [5] 0.45%

CC1(C)OCC(C(O)C2OC(C)(C)OC2/C=N\O)O1 (stereo unspecified)
inactive: [2] -3.9% | [1] -0.2% | [3] -0.5% | [4] -1.45% | [5] -17%

C=CCNC(=S)NNC(=S)NCC=C
inactive: [2] 9.55% | [1] 10.4% | [3] 3.6% | [4] -16.4% | [5] 22.2%

CC(C)C(NC(=O)OC(C)(C)C)C(=O)N1CCCC1C(=O)O (stereo not drawn) (Boc-Val-Pro-OH; configuration not given here)
inactive: [2] 11.8% | [1] 18% | [3] 3.3% | [4] 2.3% | [5] 5.65%

CCC(O)CNCc1c2ccccc2cc2ccccc12 (stereo unspecified)
inactive: [2] 20.1% | [1] 22.1% | [3] 12.6% | [4] 1.95% | [5] 10.8%

C=CCn1c(NCCN(CC)CC)nc2ccc(Cl)cc2c1=O
inactive: [2] 47% | [1] 31.8% | [3] 0.85% | [4] 11.8% | [5] 19.4%

Cc1ccc2nc(-c3ccc(N=NNc4ccc(-c5nc6ccc(C)c(S(=O)(=O)O)c6s5)cc4)cc3)sc2c1S(=O)(=O)O
inactive: [2] 23.5% | [1] -9.7% | [3] 18.2% | [4] 12.3% | [5] 18.6%

COc1ccc(C(c2ccccc2)c2ccc(OC)cc2)cc1
inactive: [2] -7.95% | [1] -12.9% | [3] -124% | [4] 37.7% | [5] 4.45%

COc1ccc2nc(NC(=O)C(=O)C(C#N)c3ccc(CC#N)cc3)sc2c1 (stereo unspecified)
inactive: [2] -4.3% | [1] 4.5% | [3] -4.85% | [4] 0.15% | [5] -5.75%

c1ccc2c(c1)ccc1c2c[n+](CCCCCCCC[n+]2cc3c4ccccc4ccc3c3ccccc32)c2ccccc12
active: [2] 88.4% | [1] 87.5% | [3] 86.2% | [4] 83.2% | [5] 90.5%

Cc1ccc(-n2cnc3c(Cl)ncnc32)cc1
inactive: [2] -18.1% | [1] -12.1% | [3] -15.2% | [4] -16.8% | [5] 3.3%
